Records with an inconclusive call do not appear. Calls of active or inactive are those of the source. Unless noted, the call rests on the fitted dose curve; in most records, active means well fitted cell-killing curve with a large enough effect; inconclusive means small, poorly fitted or top-dose-only effect; inactive means flat fitted curve, though single readings scatter.
How the values were obtained:
[1] = Cell Viability - LYMP2-023 (AID 975);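 further: cellular ATP measured by luciferase luminescence as viability proxy; series mostly up to about 92 µM; plate controls were DMSO only for no effect and 92 µM tetraoctylammonium bromide control for full effect; nearly all actives have a fitted effect of over 55% in size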
Outline: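 Human lymphoblastoid cells (2500/well) were preincubated 5 hr at 37 C, then exposed to compounds for 24 hr at 37 C in complete medium. Cellular ATP was read by CellTiter-Glo luminescence, and AC50 came from Hill-equation fits.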

[2] = Cell Viability - LYMP2-025 (AID 976);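 further: series mostly up to about 92 µM; plate controls were DMSO only for no effect and tetraoctylammonium bromide control for full effect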
Outline: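 Human lymphoblastoid LYMP2-025 cells (2500/well) were pre-incubated 5 hr at 37 C, then treated with compounds for 24 hr at 37 C in complete medium. Viability was read as intracellular ATP by CellTiter-Glo luminescence; AC50 from Hill fits.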

[3] = Cell Viability - LYMP2-002 (AID 977);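 further: series mostly up to about 92 µM; compound exposure lasted 24 h at 37 °C; plate controls were DMSO only for no effect and 92 µM tetraoctylammonium bromide for full effect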
Outline: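 Human lymphoblastoid LYMP2-002 cells, 2500 per well, exposed to compounds for 24 h at 37 C in complete medium; viability read as intracellular ATP by CellTiter-Glo luminescence, AC50 from Hill fits.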

[4] = Cell Viability - LYMP2-006 (AID 978); further: series mostly up to about 92 µM; on the % scale 0 is the no-effect control and ±100 the full control effect; nearly all actives have a fitted effect of over 60% in size
Outline: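 Cells are seeded at 2500 per well and rested 5 hr at 37 C. Compounds are added across a concentration series for 24 hr at 37 C, after which ATP is quantified by luciferase luminescence.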

[5] = Cell Viability - LYMP2-007 (AID 979);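 further: cells exposed to compound for 24 h before reading; 0% = DMSO only and the negative end = 92 µM tetraoctylammonium bromide; nearly all actives have a fitted effect of over 60% in size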
Outline: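 Human lymphoblastoid cells (2500/well) were plated in complete medium, incubated 5 hr at 37 C, then exposed to compounds for 24 hr at 37 C. Intracellular ATP was read by CellTiter-Glo luminescence after 30 min at room temperature; AC50 from Hill fits.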

[6] = Cell Viability - LYMP2-008 (AID 980); further: on the % scale 0 is the no-effect control and ±100 the full control effect; nearly all actives have a fitted effect of over 60% in size
Outline: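 Human lymphoblastoid cells (2500/well) were plated, held 5 hr at 37 C, then exposed to compounds for 24 hr at 37 C in complete medium. Intracellular ATP was read by CellTiter-Glo luminescence; AC50 from Hill-fitted concentration-response.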

[7] = Cell Viability - LYMP2-014 (AID 983);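 further: series mostly up to about 92 µM; plate controls were DMSO only for no effect and 92 µM tetraoctylammonium bromide for full effect; nearly all actives have a fitted effect of over 50% in size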
Outline: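 Human lymphoblastoid cells (2500/well) were pre-incubated 5 hr at 37 C, then exposed to compounds in complete medium for 24 hr at 37 C. Intracellular ATP was read by CellTiter-Glo luminescence after 30 min at room temperature; AC50 from Hill fits.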

[8] = Cell Viability - LYMP2-016 (AID 984); further: on the % scale 0 is the no-effect control and ±100 the full control effect; nearly all actives have a fitted effect of over 55% in size
Outline: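 Cells were seeded at 2500 per well and rested 5 hr before a 24 hr compound exposure at 37 C. Viability was then gauged as cellular ATP by luciferase luminescence, with AC50 values fitted to the Hill equation.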

[9] = Cell Viability - LYMP2-018 (AID 985);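 further: plate controls were DMSO only for no effect and tetraoctylammonium bromide at 92 µM for full effect; nearly all actives have a fitted effect of over 50% in size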
Outline: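 Human lymphoblastoid cells (2500/well) were pre-incubated 5 hr at 37 C, then exposed to compounds for 24 hr at 37 C in complete medium. Viability was read as intracellular ATP by CellTiter-Glo luminescence; AC50 values came from Hill-equation fits.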

[10] = Cell Viability - LYMP2-020 (AID 986);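 further: series mostly up to about 92 µM; plate controls were DMSO only for no effect and tetraoctylammonium bromide at 92 µM for full effect; nearly all actives have a fitted effect of over 55% in size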
Outline: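 Human lymphoblastoid cells, 2500/well, were pre-incubated 5 hr at 37 C, then exposed to compounds for 24 hr at 37 C in complete medium. Intracellular ATP was read by CellTiter-Glo luminescence, and AC50 was derived by Hill fitting of concentration-response data.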

[11] = Cell Viability - LYMP2-024 (AID 988);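 further: plate controls were DMSO only for no effect and 92 µM tetraoctylammonium bromide for full effect; nearly all actives have a fitted effect of over 60% in size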
Outline: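 Human lymphoblastoid cells (2500/well) in complete medium were preincubated 5 hr at 37 C, then exposed to compounds for 24 hr at 37 C. Intracellular ATP was read by CellTiter-Glo luminescence; AC50 from Hill-equation fits of concentration-response data.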

[12] = Cell Viability - LYMP2-026 (AID 989); further: on the % scale 0 is the no-effect control and ±100 the full control effect; nearly all actives have a fitted effect of over 50% in size
Outline: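 Human lymphoblastoid cells (2500/well) in complete medium were preincubated 5 hr at 37 C, then exposed to compounds for 24 hr at 37 C. Cellular ATP was read by CellTiter-Glo luminescence; AC50 from Hill-equation fits of concentration-response data.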

[13] = Cell Viability - LYMP1-002 - Assay at 24 hr (AID 993); further: on the % scale 0 is the no-effect control and ±100 the full control effect
Outline: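 Human lymphoblastoid LYMP1-002 cells, 2500/well in complete medium, were treated with compounds for 24 h at 37 C; intracellular ATP was read by CellTiter-Glo luminescence. AC50 values came from Hill-equation fits of qHTS concentration-response data.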

[14] = Cell Viability - LYMP1-002 - Assay at 40 hr (AID 994)
Outline: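 Human lymphoblastoid cells, 2500/well in complete medium, were preincubated 5 hr at 37 C, then exposed to compounds for 40 hr at 37 C. Intracellular ATP was read by CellTiter-Glo luminescence after 30 min at room temperature; AC50 from Hill-equation fits.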

[15] = qHTS Assay for Identification of Small Molecule Inducers of Hypoxia Response (AID 2120; active means well fitted curve in the direction sought with a large enough effect in the signal ratio, with a control signal flat, not every such curve was filed as active; the % refers to the signal ratio; further: 0% is about no effect)
Outline: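 HRE-beta-lactamase reporter in CellSensor HRE-bla ME-180 cells, 2500 cells/well in Opti-MEM with 0.5% dialyzed FBS; compounds tested as titration series, 17 h at 37 degrees C. CCF4 substrate 2.5 h at room temperature; AC50 from 460/530 nm ratio.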

[16] = target: Estrogen receptor (Homo sapiens) (UniProt P03372); assay: qHTS assay for small molecule antagonists of estrogen receptor alpha signaling (AID 588513; active means well fitted curve in the direction sought with a large enough effect in the signal ratio, with a control signal flat, not every such curve was filed as active; the % refers to the signal ratio; further: on the % scale 0 is the no-effect control and ±100 the full control effect)
Outline: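 Fluorescence from CCF4 substrate after 2 h at room temperature gave reporter activity; cells had been exposed to compound and 0.5nM 17-beta-estradiol for 18 h at 37 C. Hill-equation fitting yielded IC50 and maximal response.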

[17] = target: Estrogen receptor (Homo sapiens) (UniProt P03372); assay: qHTS assay for small molecule agonists of estrogen receptor alpha signaling (AID 588514; calls by dose curve;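 further: 0% = vehicle only and 100% = reference agonist; nearly all actives have a fitted effect of over 70% in size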)
Outline: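 ER-alpha-UAS-bla GripTite HEK 293 cells in medium with 2% charcoal/dextran-treated FBS were treated with compound titrations at 37 C for 18 hrs; beta-lactamase reporter read by CCF4 fluorescence after 2 hrs at RT.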

[18] = target: Bile acid receptor (Homo sapiens) (UniProt Q96RI1); assay: qHTS assay for small molecule antagonists of farnesoid X receptor signaling (AID 588526; calls by dose curve; further: on the % scale 0 is the no-effect control and ±100 the full control effect)
Outline: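 Antagonist mode: titrated compounds tested against chenodeoxycholic acid stimulation (normalized to 50 uM CDCA and DMSO) in GeneBLAzer HEK293T cells for 16 h. Beta-lactamase read by CCF4 fluorescence; IC50 from Hill fits.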

[19] = target: Bile acid receptor (Homo sapiens) (UniProt Q96RI1); assay: qHTS assay for small molecule agonists of farnesoid X receptor signaling (AID 588527; calls by dose curve;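 further: series mostly up to about 77 µM; 0% = vehicle basal and 100% = reference agonist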); settings: HEK293T FXR-UAS-bla, beta-lactamase ratio, 16 h; stronger effect = higher value
Outline: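 FXR-UAS-bla HEK293T, 10% dialyzed FBS; cpds up to 92 uM titration, 16 h 37 C; CCF4 dye 2 h RT; fluorescence. Normalized to chenodeoxycholic acid 100 uM (100%) and DMSO (0%); Hill fit gives EC50, efficacy.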

[20] = target: Glucocorticoid receptor (Homo sapiens) (UniProt P04150); assay: qHTS assay for small molecule antagonists of glucocorticoid receptor signaling (AID 588533; active means well fitted inhibition curve with a large enough effect in the signal ratio, with a control signal flat, not every such curve was filed as active; the % refers to the signal ratio;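 further: cells stimulated with 2 nM dexamethasone as agonist; on the % scale 0 is the no-effect control and ±100 the full control effect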)
Outline: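 Antagonist-mode qHTS: compound titrations added to GRE-bla HeLa cells, then dexamethasone 2 nM final; 18 h, 37 C. CCF4 FRET fluorescence normalized to dexamethasone and DMSO; IC50 from Hill fit.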

[21] = target: Peroxisome proliferator-activated receptor delta (Homo sapiens) (UniProt Q03181); assay: qHTS assay for small molecule agonists of peroxisome proliferator-activated receptor delta signaling (AID 588534; calls by dose curve;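 further: 0% = DMSO basal wells and 100% = positive control agonist at 10 µM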)
Outline: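 Cell-based beta-lactamase reporter assay run in agonist mode: cells seeded and incubated 5 hrs at 37 C, compounds added and incubated 18 hrs at 37 C. CCF4 dye fluorescence read after 2 hrs at RT; EC50 and efficacy from Hill fits.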

[22] = qHTS assay for small molecule antagonists of peroxisome proliferator-activated receptor delta signaling (AID 588535); settings: HEK293T PPARd-UAS-bla, beta-lactamase FRET ratio, 18 h; 460 nm channel;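 further: cells co-treated with a PPAR-delta agonist as stimulator during compound exposure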
Outline: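 Cells were seeded at 4000 per well in assay medium containing 2% charcoal/dextran FBS and held 5 hrs at 37 C. Compounds were then added for 18 hrs. CCF4 substrate was applied for 2 hrs at room temperature before fluorescence reading.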

Bile acid receptor (Homo sapiens), sequence (Q96RI1 whole entry, looked up): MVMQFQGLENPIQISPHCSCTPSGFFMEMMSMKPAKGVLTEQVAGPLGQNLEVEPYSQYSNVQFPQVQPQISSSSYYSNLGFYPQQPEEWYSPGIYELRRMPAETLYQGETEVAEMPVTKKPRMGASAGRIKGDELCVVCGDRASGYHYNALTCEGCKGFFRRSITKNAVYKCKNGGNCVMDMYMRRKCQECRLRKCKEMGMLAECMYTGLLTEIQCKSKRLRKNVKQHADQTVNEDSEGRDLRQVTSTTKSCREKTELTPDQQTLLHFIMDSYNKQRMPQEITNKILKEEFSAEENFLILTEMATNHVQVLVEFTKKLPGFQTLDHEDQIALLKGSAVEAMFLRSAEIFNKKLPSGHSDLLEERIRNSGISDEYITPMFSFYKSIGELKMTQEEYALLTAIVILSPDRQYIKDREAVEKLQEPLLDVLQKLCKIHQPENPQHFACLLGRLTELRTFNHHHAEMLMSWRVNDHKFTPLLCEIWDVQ
Estrogen receptor (Homo sapiens), sequence (P03372 whole entry, looked up): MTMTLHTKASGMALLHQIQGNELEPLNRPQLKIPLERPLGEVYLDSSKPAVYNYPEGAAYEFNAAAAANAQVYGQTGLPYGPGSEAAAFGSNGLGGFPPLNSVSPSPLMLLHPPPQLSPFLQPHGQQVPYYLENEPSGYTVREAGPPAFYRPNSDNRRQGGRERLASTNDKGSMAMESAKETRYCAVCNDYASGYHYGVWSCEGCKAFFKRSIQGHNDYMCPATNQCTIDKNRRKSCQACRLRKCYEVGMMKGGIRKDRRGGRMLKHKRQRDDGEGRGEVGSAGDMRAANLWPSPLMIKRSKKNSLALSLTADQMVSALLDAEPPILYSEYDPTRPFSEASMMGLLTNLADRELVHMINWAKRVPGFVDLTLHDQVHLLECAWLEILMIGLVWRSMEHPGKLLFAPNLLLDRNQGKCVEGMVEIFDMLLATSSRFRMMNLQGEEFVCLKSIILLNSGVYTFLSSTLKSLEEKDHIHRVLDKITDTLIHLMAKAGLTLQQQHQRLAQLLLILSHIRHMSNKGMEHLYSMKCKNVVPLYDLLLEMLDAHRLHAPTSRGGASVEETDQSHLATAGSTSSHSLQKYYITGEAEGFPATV
Glucocorticoid receptor (Homo sapiens), sequence (P04150 whole entry, looked up): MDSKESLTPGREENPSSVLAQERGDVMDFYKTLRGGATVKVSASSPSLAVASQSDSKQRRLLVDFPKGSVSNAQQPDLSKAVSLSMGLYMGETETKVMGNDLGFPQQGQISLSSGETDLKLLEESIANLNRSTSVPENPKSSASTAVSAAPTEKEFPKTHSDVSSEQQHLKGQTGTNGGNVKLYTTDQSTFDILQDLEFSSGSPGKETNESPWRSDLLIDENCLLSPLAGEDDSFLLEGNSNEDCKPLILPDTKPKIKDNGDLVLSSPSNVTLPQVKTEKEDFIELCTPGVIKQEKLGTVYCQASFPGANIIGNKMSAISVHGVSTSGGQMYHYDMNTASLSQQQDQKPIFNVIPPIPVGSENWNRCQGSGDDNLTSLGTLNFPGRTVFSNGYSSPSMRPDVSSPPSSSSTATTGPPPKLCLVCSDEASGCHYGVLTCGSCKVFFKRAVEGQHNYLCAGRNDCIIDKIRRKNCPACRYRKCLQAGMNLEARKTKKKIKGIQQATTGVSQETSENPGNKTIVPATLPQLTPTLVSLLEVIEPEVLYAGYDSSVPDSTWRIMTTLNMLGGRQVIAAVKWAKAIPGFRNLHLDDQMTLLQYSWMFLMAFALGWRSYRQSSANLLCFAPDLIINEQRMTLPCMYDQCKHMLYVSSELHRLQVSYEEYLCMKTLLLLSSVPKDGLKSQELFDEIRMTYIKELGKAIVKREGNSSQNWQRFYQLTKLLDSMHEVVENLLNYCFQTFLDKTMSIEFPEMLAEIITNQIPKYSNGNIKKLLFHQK
Peroxisome proliferator-activated receptor delta (Homo sapiens), sequence (Q03181 whole entry, looked up): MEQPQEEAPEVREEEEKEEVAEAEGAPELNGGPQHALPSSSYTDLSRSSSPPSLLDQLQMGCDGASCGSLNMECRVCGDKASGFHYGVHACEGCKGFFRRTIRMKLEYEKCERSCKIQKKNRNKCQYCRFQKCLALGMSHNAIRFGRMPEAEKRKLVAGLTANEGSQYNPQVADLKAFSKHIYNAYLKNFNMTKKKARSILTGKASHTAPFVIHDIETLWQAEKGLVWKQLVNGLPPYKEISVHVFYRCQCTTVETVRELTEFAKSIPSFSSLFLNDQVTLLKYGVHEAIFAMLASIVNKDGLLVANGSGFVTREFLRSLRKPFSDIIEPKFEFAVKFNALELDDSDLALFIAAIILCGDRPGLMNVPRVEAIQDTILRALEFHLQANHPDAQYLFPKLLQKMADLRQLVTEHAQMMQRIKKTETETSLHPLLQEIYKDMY

Cc1cccc(C#N)c1
inactive: Potency [1] | Potency [2] | Potency [3] | Potency [4] | Potency [5] | Potency [6] | Potency [7] | Potency [8] | Potency [9] | Potency [10] | Potency [11] | Potency [12] | Potency [13] | Potency [14] | outcome [15] | Potency [16] | Potency [17] | outcome [18] | activation [19] -2.16% | Potency [20] | outcome [21]
57%: max response [22]

From PubChem BioAssay (NCATS)
